# Experimental data reported in PubChem BioAssay AID1159580 (chemical genetic matrix, 2015).
# The whole screen tested about 5,500 compounds, of which about 2,000 (36%) were called active. Inconclusive results (about 18%) are left out. The list shows a part of the results. Values without a mark were called inactive. Cut-off read from the data, not from the text of the source: active = normalized growth mostly below about 0.91 (no sharp cut-off); inconclusive = no clear call, values can overlap the other calls; inactive = mostly above about 0.92.
# Experiment: chemical genetic growth profiling, strain panel (AID 1159580);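 note: tested at 20 µM; growth read once vehicle control cultures reached saturation at 30 °C; 1 = growth at the plate median or of vehicle wells; lower values mean less growth of the strain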
# Conditions: growth OD
# [1] = S. cerevisiae deletion strains, locus YDR150W, strain NUM1, stronger effect = lower value
# [2] = S. cerevisiae deletion strains, locus YGR078C, strain PAC10, stronger effect = lower value
# [3] = S. cerevisiae deletion strains, locus YGR229C, strain SMI1, stronger effect = lower value
# [4] = S. cerevisiae deletion strains, locus YJR075W, strain HOC1, stronger effect = lower value
# [5] = S. cerevisiae deletion strains, locus YMR307W, strain GAS1, stronger effect = lower value
# [6] = S. cerevisiae deletion strains, locus YNL128W, strain TEP1, stronger effect = lower value
# [7] = S. cerevisiae deletion strains, locus YNL153C, strain GIM3, stronger effect = lower value
# [8] = S. cerevisiae deletion strains, locus YPL055C, strain LGE1, stronger effect = lower value
# [9] = S. cerevisiae deletion strains, locus YPL241C, strain CIN2, stronger effect = lower value
# [10] = S. cerevisiae deletion strains, locus YAL040C, strain CLN3, stronger effect = lower value
# [11] = S. cerevisiae deletion strains, locus YCL061C, strain MRC1 (second series), stronger effect = lower value
# [12] = S. cerevisiae deletion strains, locus YDR363W, strain ESC2, stronger effect = lower value
# [13] = S. cerevisiae deletion strains, locus YER002W, strain NOP16, stronger effect = lower value
# [14] = S. cerevisiae deletion strains, locus YNL175C, strain NOP13, stronger effect = lower value
# [15] = S. cerevisiae deletion strains, locus YNL197C, strain WHI3, stronger effect = lower value
# [16] = S. cerevisiae deletion strains, locus YNL224C, strain SQS1, stronger effect = lower value
# [17] = S. cerevisiae deletion strains, locus YOR083W, strain WHI5 (second series), stronger effect = lower value
structure (smiles),measurement,setting,value
Cc1ccc2cc3c(ccc4ccccc43)c3c2c1CC3,normalized growth,"S. cerevisiae deletion strains, locus YAL013W, strain DEP1, stronger effect = lower value",0.998
same,normalized growth,"S. cerevisiae deletion strains, locus YBR021W, strain FUR4, stronger effect = lower value",0.988
same,normalized growth,"S. cerevisiae deletion strains, locus YBR229C, strain ROT2, stronger effect = lower value",0.982
same,normalized growth,"S. cerevisiae deletion strains, locus YCL029C, strain bik1, stronger effect = lower value",0.954
same,normalized growth,"S. cerevisiae deletion strains, locus YDL035C, strain GPR1, stronger effect = lower value",0.916
same,normalized growth,"S. cerevisiae deletion strains, locus YDL074C, strain BRE1, stronger effect = lower value",0.963
same,normalized growth,"S. cerevisiae deletion strains, locus YDL101C, strain DUN1, stronger effect = lower value",0.973
same,normalized growth,"S. cerevisiae deletion strains, locus YDL134C, strain PPH21, stronger effect = lower value",0.997
same,normalized growth,"S. cerevisiae deletion strains, locus YDL185W, strain tfp1, stronger effect = lower value",0.99
same,normalized growth,"S. cerevisiae deletion strains, locus YDL192W, strain arf1, stronger effect = lower value",0.795 (active)
same,normalized growth,"S. cerevisiae deletion strains, locus YDR101C, strain arx1, stronger effect = lower value",0.96
same,normalized growth,[1],1
same,normalized growth,"S. cerevisiae deletion strains, locus YDR162C, strain NBP2, stronger effect = lower value",0.626 (active)
same,normalized growth,"S. cerevisiae deletion strains, locus YDR318W, strain mcm21, stronger effect = lower value",0.884 (active)
same,normalized growth,"S. cerevisiae deletion strains, locus YDR388W, stronger effect = lower value",0.96
same,normalized growth,"S. cerevisiae deletion strains, locus YDR502C, strain sam2, stronger effect = lower value",0.868 (active)
same,normalized growth,"S. cerevisiae deletion strains, locus YEL061C, strain CIN8, stronger effect = lower value",0.994
same,normalized growth,"S. cerevisiae deletion strains, locus YER110C, stronger effect = lower value",0.952
same,normalized growth,"S. cerevisiae deletion strains, locus YER155C, strain BEM2, stronger effect = lower value",0.997
same,normalized growth,"S. cerevisiae deletion strains, locus YER167W, strain BCK2, stronger effect = lower value",0.917
same,normalized growth,"S. cerevisiae deletion strains, locus YGL078C, strain dbp3, stronger effect = lower value",1
same,normalized growth,"S. cerevisiae deletion strains, locus YGL086W, strain mad1, stronger effect = lower value",0.894 (active)
same,normalized growth,"S. cerevisiae deletion strains, locus YGL248W, strain PDE1, stronger effect = lower value",0.981
same,normalized growth,[2],0.957
same,normalized growth,"S. cerevisiae deletion strains, locus YGR135W, strain pre9, stronger effect = lower value",0.924
same,normalized growth,[3],0.841
same,normalized growth,"S. cerevisiae deletion strains, locus YGR252W, strain gcn5, stronger effect = lower value",0.922
same,normalized growth,"S. cerevisiae deletion strains, locus YHR030C, strain SLT2, stronger effect = lower value",0.837 (active)
same,normalized growth,"S. cerevisiae deletion strains, locus YHR079C, strain IRE1 (second series), stronger effect = lower value",0.954
same,normalized growth,"S. cerevisiae deletion strains, locus YHR094C, strain hxt1, stronger effect = lower value",0.981
same,normalized growth,"S. cerevisiae deletion strains, locus YHR129C, strain ARP1, stronger effect = lower value",0.983
same,normalized growth,"S. cerevisiae deletion strains, locus YHR200W, strain rpn10, stronger effect = lower value",0.933
same,normalized growth,"S. cerevisiae deletion strains, locus YIL066C, strain RNR3, stronger effect = lower value",0.949
same,normalized growth,"S. cerevisiae deletion strains, locus YIL073C, strain SPO22, stronger effect = lower value",0.906
same,normalized growth,"S. cerevisiae deletion strains, locus YIL125W, strain kgd1, stronger effect = lower value",0.941
same,normalized growth,"S. cerevisiae deletion strains, locus YIR030C, strain dcg1, stronger effect = lower value",0.961
same,normalized growth,"S. cerevisiae deletion strains, locus YJL095W, strain BCK1, stronger effect = lower value",0.828
same,normalized growth,"S. cerevisiae deletion strains, locus YJL134W, strain LCB3, stronger effect = lower value",0.99
same,normalized growth,"S. cerevisiae deletion strains, locus YJL168C, strain set2, stronger effect = lower value",0.967
same,normalized growth,"S. cerevisiae deletion strains, locus YJL187C, strain SWE1 (second series), stronger effect = lower value",0.99
same,normalized growth,"S. cerevisiae deletion strains, locus YJR043C, strain POL32, stronger effect = lower value",0.993
same,normalized growth,[4],0.904
same,normalized growth,"S. cerevisiae deletion strains, locus YKL009W, strain mrt4, stronger effect = lower value",0.999
same,normalized growth,"S. cerevisiae deletion strains, locus YKL068W, stronger effect = lower value",0.997
same,normalized growth,"S. cerevisiae deletion strains, locus YKL085W, strain MDH1 (second series), stronger effect = lower value",0.999
same,normalized growth,"S. cerevisiae deletion strains, locus YKL085W, strain MDH1, stronger effect = lower value",0.999
same,normalized growth,"S. cerevisiae deletion strains, locus YKL190W, strain CNB1, stronger effect = lower value",0.958
same,normalized growth,"S. cerevisiae deletion strains, locus YKR001C, strain vps1, stronger effect = lower value",0.685 (active)
same,normalized growth,"S. cerevisiae deletion strains, locus YLR039C, strain RIC1, stronger effect = lower value",0.64 (active)
same,normalized growth,"S. cerevisiae deletion strains, locus YLR058C, strain SHM2, stronger effect = lower value",0.981
same,normalized growth,"S. cerevisiae deletion strains, locus YLR102C, strain apc9, stronger effect = lower value",0.983
same,normalized growth,"S. cerevisiae deletion strains, locus YLR262C, strain YPT6, stronger effect = lower value",0.568 (active)
same,normalized growth,"S. cerevisiae deletion strains, locus YLR268W, strain sec22, stronger effect = lower value",0.838 (active)
same,normalized growth,"S. cerevisiae deletion strains, locus YLR330W, strain CHS5, stronger effect = lower value",0.986
same,normalized growth,"S. cerevisiae deletion strains, locus YLR342W, strain FKS1 (second series), stronger effect = lower value",0.91
same,normalized growth,"S. cerevisiae deletion strains, locus YLR371W, strain rom2, stronger effect = lower value",0.974
same,normalized growth,"S. cerevisiae deletion strains, locus YLR418C, strain cdc73, stronger effect = lower value",0.532 (active)
same,normalized growth,"S. cerevisiae deletion strains, locus YML016C, strain PPZ1, stronger effect = lower value",0.987
same,normalized growth,"S. cerevisiae deletion strains, locus YML032C, strain rad52, stronger effect = lower value",0.908
same,normalized growth,"S. cerevisiae deletion strains, locus YML124C, strain tub3, stronger effect = lower value",0.98
same,normalized growth,"S. cerevisiae deletion strains, locus YMR078C, strain ctf18, stronger effect = lower value",0.959
same,normalized growth,"S. cerevisiae deletion strains, locus YMR223W, strain ubp8, stronger effect = lower value",0.844 (active)
same,normalized growth,"S. cerevisiae deletion strains, locus YMR263W, strain SAP30, stronger effect = lower value",0.986
same,normalized growth,[5],0.711
same,normalized growth,"S. cerevisiae deletion strains, locus YNL067W, strain RPL9B, stronger effect = lower value",0.985
same,normalized growth,[6],0.931
same,normalized growth,[7],1.03
same,normalized growth,"S. cerevisiae deletion strains, locus YNL233W, strain BNI4, stronger effect = lower value",0.933
same,normalized growth,"S. cerevisiae deletion strains, locus YNL250W, strain rad50, stronger effect = lower value",0.966
same,normalized growth,"S. cerevisiae deletion strains, locus YNL271C, strain bni1, stronger effect = lower value",0.959
same,normalized growth,"S. cerevisiae deletion strains, locus YNL298W, strain CLA4, stronger effect = lower value",0.949
same,normalized growth,"S. cerevisiae deletion strains, locus YNL307C, strain MCK1, stronger effect = lower value",0.591 (active)
same,normalized growth,"S. cerevisiae deletion strains, locus YNL322C, strain KRE1, stronger effect = lower value",0.998
same,normalized growth,"S. cerevisiae deletion strains, locus YNR052C, strain pop2, stronger effect = lower value",0.951
same,normalized growth,"S. cerevisiae deletion strains, locus YOL006C, strain TOP1, stronger effect = lower value",0.937
same,normalized growth,"S. cerevisiae deletion strains, locus YOL012C, strain htz1",0.778
same,normalized growth,"S. cerevisiae deletion strains, locus YOL147C, strain pex11, stronger effect = lower value",0.896 (active)
same,normalized growth,"S. cerevisiae deletion strains, locus YOR061W, strain CKA2, stronger effect = lower value",0.98
same,normalized growth,"S. cerevisiae deletion strains, locus YOR069W, strain VPS5, stronger effect = lower value",0.988
same,normalized growth,"S. cerevisiae deletion strains, locus YOR136W, strain idh2, stronger effect = lower value",0.927
same,normalized growth,"S. cerevisiae deletion strains, locus YOR144C, strain elg1, stronger effect = lower value",0.963
same,normalized growth,"S. cerevisiae deletion strains, locus YOR184W, strain ser1, stronger effect = lower value",0.559 (active)
same,normalized growth,"S. cerevisiae deletion strains, locus YOR316C, strain cot1, stronger effect = lower value",0.981
same,normalized growth,[8],0.931
same,normalized growth,[9],1
same,normalized growth,"S. cerevisiae deletion strains, locus YPR119W, strain clb2, stronger effect = lower value",0.976
same,normalized growth,"S. cerevisiae deletion strains, locus YPR141C, strain kar3, stronger effect = lower value",0.983
same,normalized growth,"S. cerevisiae deletion strains, locus YPR163C, strain tif3, stronger effect = lower value",0.916
same,normalized growth,"S. cerevisiae deletion strains, locus YPR167C, strain met16, stronger effect = lower value",0.968
same,normalized growth,"S. cerevisiae deletion strains, strain wtn01, stronger effect = lower value",0.928
same,normalized growth,"S. cerevisiae strains, strain wild type, stronger effect = lower value",0.97
N[C@@H](CCC(=O)N[C@H](CSN=O)C(=O)NCC(=O)O)C(=O)O,normalized growth,[10],1
same,normalized growth,[11],1.01
same,normalized growth,[1],1
same,normalized growth,[12],1.05
same,normalized growth,[13],1
same,normalized growth,[2],1.02
same,normalized growth,[5],0.996
same,normalized growth,[7],1.01
same,normalized growth,[14],1.01
same,normalized growth,[15],1
same,normalized growth,[16],1
same,normalized growth,[17],1.01
same,normalized growth,[8],1.02
same,normalized growth,[9],0.995
CCn1ccnc1CC1COc2ccccc2O1 (stereo not drawn),normalized growth,[10],1.02
same,normalized growth,[11],1
same,normalized growth,[1],1
same,normalized growth,[12],0.993
same,normalized growth,[13],1.01
same,normalized growth,[3],0.993
same,normalized growth,[4],1
same,normalized growth,[5],0.996
same,normalized growth,[6],1.01
same,normalized growth,[14],0.997
same,normalized growth,[15],0.996
same,normalized growth,[16],1.01
same,normalized growth,[17],1.07
